According to PubChem BioAssay (NCATS):
Results filed as inconclusive are left out. Where a call stands in place of a potency, no number is given. Activity calls are given as the source filed them. Calls come from the whole dose curve; as a rule, active = well fitted inhibition curve with a large enough effect; inconclusive = small, poorly fitted or top-dose-only effect; inactive = flat fitted curve, though single readings scatter.
Potency is the fitted concentration of half-maximal effect.

These compounds were tested against Glutathione peroxidase 1 (Homo sapiens) (UniProt P07203) (assay: Primary qHTS Assay for Inhibitors of Recombinant Selenoprotein Glutathione Peroxidase 1 (GPX1) (AID 1845191; note: nearly all actives have a fitted effect of over 65% in size)). Details: recombinant GPX1, GR-coupled NADPH fluorescence, 15 min; series mostly up to 48.8 µM.
Glutathione peroxidase 1 (Homo sapiens), sequence (P07203 whole entry, looked up): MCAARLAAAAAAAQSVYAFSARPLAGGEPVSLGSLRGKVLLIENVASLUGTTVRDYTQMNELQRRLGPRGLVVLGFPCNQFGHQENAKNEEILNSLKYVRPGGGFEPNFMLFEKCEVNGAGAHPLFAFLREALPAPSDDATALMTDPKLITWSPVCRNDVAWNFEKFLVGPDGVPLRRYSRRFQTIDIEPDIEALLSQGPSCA
Source text: Assay Provider: Elias S.J. Arner MD PhD.
Department of Medical Biochemistry and Biophysics
Karolinska Institutet, Solna, Stockholm, Sweden
Selenoprotein glutathione peroxidases (GPX), like the ubiquitously expressed GPX1 and the ferroptosis modulator GPX4, enact their antioxidant activities by reducing hydroperoxides using glutathione. […] GPX1 and GPX4 inhibitors have thus shown promise as anti-cancer agents. Existing inhibitors are often promiscuous, or modulate GPX activity only indirectly, so novel direct inhibitors identified through screening against GPX1 and GPX4 could be valuable. Here, we developed optimized glutathione reductase (GR)-coupled GPX assays for the biochemical high-throughput screen (HTS) of almost 12,000 compounds with known mechanisms of action. Initial hits were triaged using a GR counter-screen, assessed for isoform specificity using a separate GPX2 assay, and were assessed for general selenocysteine-targeting activity using a thioredoxin reductase (TXNRD1) assay. With this suite of assays, we identified novel GPX1/GPX2- and GPX4-specific inhibitors and can here present a validated pipeline for future discovery research for selenoprotein-targeting agents.
SEQUENCE No. (e.g., 1, 2, 3, etc.); […] (e.g., Cells, Incubation, Reagent, etc.); VALUE; DESCRIPTION.
1; Reagent 1; 3 uL; GPx1 enzyme or no enzyme control in 1536-well, black, solid Greiner assay plate.
2; Compound; 25 nL; Kalypsis pin tool (Wako USA) equipped with a 1536-well pin head.
3; Incubation; 30 min; room temperature.
4; Reagent 2; 1 uL; 10 nM GPX1, 1 mM GSH, 0.5 mM CHP, 0.5 mM NADPH, 100 nM GR, 0.01% BSA substrate
5; Detection; Fluorescence; ViewLux microplate reader, excitation 340 nm and emission 450 nm.
6; Incubation; 15 min; room temperature.
7; Detection; Fluorescence; ViewLux microplate reader, excitation 340 nm and emission 450 nm.
NOTES (numbers refer to Sequence numbers above)
1. 3 uL of 16.66 nM GPX1 and 0.016% BSA in assay buffer (50 mM Tris-HCl, 2 mM EDTA (pH 7.5), 150 mM NaCl) was added to columns 3-48 of 1536-well assay plates using a BioRAPTR Flying Reagent Dispenser (Let's Go Robotics (LGR), Carlsbad, CA). A no-enzyme control (0.01% BSA in TES assay buffer) was added to columns 1-2.
2. 25 nL of test compounds and DMSO controls were added to each well with a pin tool (Kalypsys).
3. The assay plates were incubated for 30 minutes at room temperature.
4. 1 uL of master mix (500 nM glutathione reductase (GR), 5 mM reduced glutathione (GSH), 2.5 mM NADPH in assay buffer) was added. 1 uL of cumene hydroperoxide (CHP) ([2.5 mM] in 50% EtOH) was then added within 5 minutes to initiate the reaction. Final concentrations were: 10 nM GPX1, 1 mM GSH, 0.5 mM CHP, 0.5 mM NADPH, 100 nM GR, 0.01% BSA.
5. Initial fluorescence readout (t=0) at 340/450 nm was measured using a ViewLux multimodal detector (PerkinElmer, Waltham, MA).
7. Endpoint fluorescence readout (t=15) at 340/450 nm was measured 15 min after room temperature incubation.
With CCCC[C@@]1(C2CCCC2)Cc2cc(OCC(=O)O)c(Cl)c(Cl)c2C1=O the Potency was “inactive”.
For N[C@@H](CCC(=O)N[C@H](CSN=O)C(=O)NCC(=O)O)C(=O)O, the Potency was “inactive”.
Fc1ccc(CN(C2=NCCN2)c2c(Cl)cccc2Cl)cc1 was tested, and the Potency was “inactive”.
With CN1CCC2(CCN3CCc4c(oc5ccccc45)C3C2)N(C)C1=O (stereo not given) the Potency was “inactive”.
In the case of Cn1c(=O)c2[nH]c(-c3ccc(S(=O)(=O)O)cc3)nc2n(C)c1=O, the Potency is reported as 10 µM (active).
With NC1(C(=O)O)CC1 the Potency was “inactive”.
For CCCCCCCCCCCCCCC[C@H](O)[C@H](N)CO, the Potency was “inactive”.
In the case of C#CC(N)CCC(=O)O (stereo not given), the Potency is reported as “inactive”.
For NC1(C(=O)O)CCCCC1, the Potency was “inactive”.
In the case of CNC(=O)c1cc2c(cn1)[nH]c1ccccc12, the Potency is reported as “inactive”.
With O=c1ccn([C@@H]2O[C@H](COP(=O)(O)OP(=O)(O)O)[C@@H](O)[C@H]2O)c(=O)[nH]1 the Potency was “inactive”.
Nn1nnc2ccccc21 was tested, and the Potency was “inactive”.
In the case of CN(C)CCC(c1ccc(Br)cc1)c1ccccn1 (stereo not given), the Potency is reported as “inactive”.
For CCSC(=N)N, the Potency was “inactive”.
For Cc1ccc([N+](=O)[O-])cc1S(=O)(=O)N(C)C, the Potency was “inactive”.
With C=C(C)C1CC=C(C(=O)O)CC1 (stereo not given) the Potency was “inactive”.
In the case of N[C@H]1CONC1=O, the Potency is reported as “inactive”.
COc1cc(/C=C(\C#N)C(=O)c2ccc(O)c(O)c2)cc(I)c1O was tested, and the Potency was “inactive”.
For NC1CCN(O)C1=O (stereo not given), the Potency was “inactive”.
CN1CCN(c2nc3cc(C(F)(F)F)ccc3n3cccc23)CC1 was tested, and the Potency was “inactive”.
In the case of CCCn1c(=O)c(C)cn2nc(N)nc12, the Potency is reported as “inactive”.
With CCCCCCCCCCCCCCCCCCOC[C@H](COP(=O)([O-])OCC[N+](C)(C)C)OC the Potency was “inactive”.
With CCCCCCC/C=C\CCCCCCCCC(=O)O the Potency was “inactive”.
For O=C(c1ccc2c(c1)OCCO2)N1CCCCC1, the Potency was “inactive”.
For CC(=O)NCCc1c[nH]c2ccc(O)cc12, the Potency was “inactive”.
N=C(N)SCCN was tested, and the Potency was “inactive”.
With CSC(N)=NCCC[C@H](N)C(=O)O the Potency was “inactive”.
NC(=Nc1ccccc1)NC(=O)c1nc(Cl)c(N)nc1N was tested, and the Potency was “inactive”.
In the case of Cn1c(=O)c2c(nc(/C=C/c3cccc(Cl)c3)n2C)n(C)c1=O, the Potency is reported as “inactive”.
In the case of O=[N+]([O-])c1cccc2cn[nH]c12, the Potency is reported as “inactive”.
In the case of COc1ccc(CCn2nnnc2C2(c3ccc(C)cc3)CC2)cc1, the Potency is reported as “inactive”.
CN1CCCC1CCOC(C)(c1ccccc1)c1ccc(Cl)cc1 (stereo not given) was tested, and the Potency was “inactive”.
With O=C(O)c1cc(=O)cc(C(=O)O)[nH]1 the Potency was “inactive”.
Nc1ncnc2c1ncn2C1CCCO1 (stereo not given) was tested, and the Potency was “inactive”.
For N[C@H](C(=O)O)[C@H](Cc1ccccc1)C(=O)O, the Potency was “inactive”.
For COc1ccccc1N1CCN(CCN(C(=O)c2ccc(F)cc2)c2ccccn2)CC1, the Potency was “inactive”.
CC(C)Cn1c(=O)n(C)c(=O)c2[nH]cnc21 was tested, and the Potency was “inactive”.
For NC(=O)CNCCC(c1ccccc1)c1ccccc1, the Potency was “inactive”.
With NCCCCN the Potency was “inactive”.
For N=C(N)SCCc1cnc[nH]1, the Potency was “inactive”.
